Bioassay records deposited in PubChem by National Center for Advancing Translational Sciences (NCATS).
Hits are enriched below; roughly 3.4% of the tested compounds scored in any of these assays.
RE007 growth inh = less growth of the S. pombe RE007 Vpr strain. S. pombe RE007 Vpr strain, BacTiter-Glo ATP luminescence, 24 h. Potency, µM (doses to about 92.2 µM), hits mostly inhibitors. actives 0.21% (n = 360,000); active = well fitted falling curve with a large enough effect; inconclusive = small, poorly fitted or top-dose-only effect; inactive = no such curve, though single readings can be large or run the other way; note: nearly all actives have a fitted effect of over 50% in size
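Fission yeast RE007 carrying one integrated HIV-1 vpr copy, seeded at OD 0.01 in PMG+AL medium with 23 nL pinned compound. Grown 24 h at 30 degrees; viability read by BacTiter-Glo luminescence after 5 min.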
Giardia FBPA inh-1 = Giardia lamblia aldolase inhibition | AID 2451 | Potency, µM (series often up to 59.6 µM), hits mostly inhibitors | A8B2U2 | purified Giardia FBPA | actives 0.71% (n = 290,000); note: nearly all actives have a fitted effect of over 55% in size
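Giardia FBPA (40 nM reagent) was preincubated 10 min at RT with compound (up to 57.5 uM final), then substrate plus GAPDH/TPI/NAD/arsenate coupling system with diaphorase/resazurin was added; resorufin fluorescence (525/598 nm) was read after 20 min.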
AmpC no deterg = AmpC beta-lactamase inhibition without detergent; P00811; AmpC nitrocefin hydrolysis, absorbance 480 nm, 0.0001% Triton; actives 0.52% (n = 330,000); Potency, µM (doses to about 57.1 µM), hits mostly inhibitors; note: nearly all actives have a fitted effect of over 20% in size
Target sequence (P00811 whole entry, looked up): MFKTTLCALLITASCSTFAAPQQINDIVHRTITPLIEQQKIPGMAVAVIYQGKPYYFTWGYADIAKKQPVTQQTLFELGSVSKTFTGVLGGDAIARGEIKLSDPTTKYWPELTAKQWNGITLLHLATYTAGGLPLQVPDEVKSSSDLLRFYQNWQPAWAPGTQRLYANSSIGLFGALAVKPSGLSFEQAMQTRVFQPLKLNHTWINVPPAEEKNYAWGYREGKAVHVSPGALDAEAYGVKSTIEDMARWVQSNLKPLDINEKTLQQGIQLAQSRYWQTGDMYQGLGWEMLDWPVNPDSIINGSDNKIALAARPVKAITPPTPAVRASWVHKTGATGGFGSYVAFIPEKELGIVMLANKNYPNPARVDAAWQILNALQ
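AmpC (5.3 nM in the dispensed reagent) in 20 mM phosphate pH 7.0 with 0.01% (detergent screen) or 0.0001% Triton X-100 was preincubated with compounds for 15 min at room temperature. Nitrocefin was then added from an 800 uM solution, and hydrolysis was followed at 480 nm.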
AmpC detergent = blocks E. coli AmpC beta-lactamase in detergent assay. P00811. AmpC hydrolysis of nitrocefin, absorbance 480 nm, 0.01% Triton. Potency, µM (highest dose often 114 µM), most hits filed as inhibitors. actives 0.041% (n = 370,000). AID 485294; note: nearly all actives have a fitted effect of over 25% in size
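AmpC (5.3 nM in the dispensed reagent) in 20 mM phosphate pH 7.0 with 0.01% (detergent screen) or 0.0001% Triton X-100 was preincubated with compounds for 15 min at room temperature. Nitrocefin was then added from an 800 uM solution, and hydrolysis was followed at 480 nm.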
Sm TGR block = S. mansoni TGR enzyme inhibition; Q962Y6; purified TGR, DTNB reduction, TNB absorbance 405 nm; Potency, µM (series often up to 114 µM), most hits filed as inhibitors; actives 3% (n = 360,000); AID 485364; note: nearly all actives have a fitted effect of over 60% in size
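Kinetic colorimetric format: TGR-catalysed, NADPH-driven DTNB reduction monitored via TNB absorbance. Enzyme dispensed at 20 nM; compound exposure 15 min at room temperature before reaction start.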
Giardia growth = Giardia lamblia growth inhibition. shares compounds with Giardia FBPA inh-1. actives 5% (n = 1,500). Potency, µM (series often up to 57.5 µM), actives largely listed as inhibitors. Giardia lamblia trophozoite growth inhibition;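 note: trophozoites exposed to compound for 48 h at 37 °C; nearly all actives have a fitted effect of over 70% in size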
Mammalian tox = counter-screen for Giardia aldolase inhibitors: mammalian cell toxicity; Potency, µM (doses to about 57.5 µM), most hits filed as inhibitors; AID 2786; shares compounds with Giardia FBPA inh-1; actives 4% (n = 1,500); mammalian cell viability counter-screen, qHTS;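 note: Chinese hamster ovary cells used as mammalian cytotoxicity surrogate; viability measured as cellular ATP by luminescence; compound exposure lasted 48 h before reading; nearly all actives have a fitted effect of over 60% in size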
Giardia FBPA inh-2 = confirmation of Giardia fructose-bisphosphate aldolase inhibitors; shares compounds with Giardia FBPA inh-1; purified Giardia aldolase enzyme activity, qHTS; Potency, µM (doses to about 57.5 µM), usual class: inhibitors; actives 5% (n = 1,500); note: nearly all actives have a fitted effect of over 45% in size
Rabbit FBPA inh = blocks rabbit muscle aldolase in Giardia aldolase selectivity test | shares compounds with Giardia FBPA inh-1 | AID 2794 | Potency, µM (titrated, usually from 57.5 µM), hits mostly inhibitors | Rabbit muscle FBPA enzyme inhibition, selectivity counter-screen | actives 4% (n = 1,500); note: nearly all actives have a fitted effect of over 60% in size
Target sequence (P00883 whole entry, looked up): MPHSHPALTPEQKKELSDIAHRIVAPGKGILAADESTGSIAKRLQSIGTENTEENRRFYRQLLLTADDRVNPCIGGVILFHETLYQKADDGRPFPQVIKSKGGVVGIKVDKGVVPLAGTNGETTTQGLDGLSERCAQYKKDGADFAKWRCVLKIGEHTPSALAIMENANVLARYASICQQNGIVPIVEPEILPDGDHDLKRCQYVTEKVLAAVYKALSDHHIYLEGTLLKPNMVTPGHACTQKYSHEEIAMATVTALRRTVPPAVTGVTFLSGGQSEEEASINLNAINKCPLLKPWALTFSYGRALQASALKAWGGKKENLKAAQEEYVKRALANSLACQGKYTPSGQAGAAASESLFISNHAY
GAPDH counter = GAPDH inhibition flagged for Giardia aldolase hits; actives 6% (n = 1,500); Potency, µM (highest dose often 57.5 µM), hits mostly inhibitors; AID 2795; GAPDH coupling enzyme counterscreen, biochemical, qHTS; shares compounds with Giardia FBPA inh-1; note: nearly all actives have a fitted effect of over 55% in size
Hits are given with their value; i = inactive; ? = inconclusive; nt = not tested or not shown; [ ] = remark or other dose. Unless noted, calls come from the whole dose curve; as a rule, active = well fitted curve in the direction sought with a large enough effect; inconclusive = small, poorly fitted or top-dose-only effect, or another doubt; inactive = no such curve, though single readings can be large; an effect the other way counts as inactive or inconclusive.

SMILES	RE007 growth inh	Giardia FBPA inh-1	AmpC no deterg	AmpC detergent	Sm TGR block	Giardia growth	Mammalian tox	Giardia FBPA inh-2	Rabbit FBPA inh	GAPDH counter
Cc1cc(C)n(CC(=O)NC2C(=O)N3C(C(=O)O)=C(CSc4nnc(C)s4)CSC23)n1 (centres undefined)	i	13µM	i	i	25µM	i	i	i	i	i
CC(C)c1ccc(NC(=O)Nc2csc3c2CCCC3)cc1	nt	nt	nt	i	i	nt	nt	nt	nt	nt
Fc1ccc(-n2c(=S)[nH]c3cccnc32)cc1	i	18µM	i	?	i	i	i	i	i	i
Cn1c(=O)[nH]c(=O)c2c1nc(SCC(=O)O)n2Cc1ccccc1	i	14µM	i	i	i	i	i	i	i	i
CN(C)c1ncnc2c1NC1=C(S2)C(=NCCCC(=O)O)CC(C)(C)C1	i	?	i	i	?	i	i	i	i	i
O=C(CSc1nncn1-c1ccccc1)Nc1c(F)cccc1F	i	i	i	i	i	nt	nt	nt	nt	nt
O=C(O)c1cc(Br)ccn1	i	16µM	i	i	i	i[10.4 µM]	i	i	i	i
CC(=O)N1CCC(N(CCN2CCOCC2)C(=S)Nc2ccc(C)cc2)CC1	i	7.1µM	i	i	i	i	i	i	i	i
CN(CCO)S(=O)(=O)c1ccc2c(c1)C(=NNC(N)=O)c1cc(S(=O)(=O)N(C)CCO)ccc1-2	i	i	i	i	i	nt	nt	nt	nt	nt
NNC(=O)CNC(c1ccccc1)c1cc(Br)ccc1NC(=O)c1ccc(Br)cc1 (centres undefined)	i	i	i	i	i	nt	nt	nt	nt	nt
Cc1nnsc1-c1onc(C)c1C(=O)Nc1cc(Cl)cc(Cl)c1	i	i	i	i	i	nt	nt	nt	nt	nt
CCN(CC)C(=O)c1sc2c(c1C)c(=O)n(Cc1ccccc1)c(=O)n2Cc1cc(C)ccc1C	nt	nt	nt	i	i	nt	nt	nt	nt	nt
Cc1cc(O)c(C(C)C)cc1N=Cc1cc([N+](=O)[O-])ccc1O	i	?	i	i	?	i	?	9.2µM	13µM	16µM
O=C(CSc1nc2ccccc2n1CC(=O)NCc1ccccc1)NCc1ccco1	i	i	i	?	i	nt	nt	nt	nt	nt
O=C(O)/C=C/C(=O)Nc1ccc(O)cc1	i	?	i	i	?	i	?	5.2µM	?	5.8µM
O=C(NC1CCCCCC1)C(=O)NC1CC1	i	i	i	i	i	nt	nt	nt	nt	nt
COc1ccc(/C=C(/NC(=O)c2ccccc2)C(=O)N/N=C/c2sccc2C)cc1	i	i	i	i	i	nt	nt	nt	nt	nt
COC1CCCCC1Nc1ccc(C)c(C)c1 (centres undefined)	i	20µM	i	i	i	i[10.4 µM]	i	i	i	i
NS(=O)(=O)c1ccc(CCNCC#Cc2ccccc2)cc1	i	22µM	i	i	?	i	i	i	i	i
S=C(NCc1ccco1)Nc1ccc(Br)cc1Cl	i	i	i	i	?	nt	nt	nt	nt	nt
COc1ccc(C2C(C#N)=C(N)N(c3cccnc3)C3=C2C(=O)CC(C)(C)C3)cc1OC (centres undefined)	?	14µM	i	?	45µM	i	i	i	i	i
COCCOc1cc(NC(=O)c2cccc(OC)c2)c(Cl)cc1Cl	i	i	i	?	i	nt	nt	nt	nt	nt
CN(C)CCNC(C(=O)Nc1cccc(S(=O)(=O)N2CCOCC2)c1)c1ccccc1 (centres undefined)	i	nt	i	i	i	nt	nt	nt	nt	nt
Cc1cc(SCNC(=O)c2ccccc2)ncn1	i	14µM	i	i	14µM	?	i	i	i	i
O=C(C1CCCN(Cc2ccccc2[N+](=O)[O-])C1)N1CCCC1 (centres undefined)	i	28µM	i	i	i	?	i	i	i	i
SMILES	RE007 growth inh	Giardia FBPA inh-1	AmpC no deterg	AmpC detergent	Sm TGR block	Giardia growth	Mammalian tox	Giardia FBPA inh-2	Rabbit FBPA inh	GAPDH counter
Cc1nn(C)c(C)c1/C=C/C(=O)c1ccccc1	i	i	i	i	i	nt	nt	nt	nt	nt
Cc1c(N2C(=O)/C(=C3\C(=O)N(CC(=O)O)c4ccccc43)SC2=S)c(=O)n(-c2ccccc2)n1C	i	10µM	i	i	?	i	i	?	i	?
O=C(CSc1n[nH]c(-c2ccco2)n1)Nc1ccc(F)cc1	i	?	i	i	i	nt	nt	nt	nt	nt
Cc1ccccc1NC(=O)CSc1n[nH]c(-c2ccco2)n1	i	i	i	i	i	nt	nt	nt	nt	nt
COc1cc(NC(=O)C2CCC(CNc3c(N4CCC(C)CC4)c(=O)c3=O)CC2)cc(OC)c1 (centres undefined)	i	i	i	?	i	nt	nt	nt	nt	nt
COc1ccccc1CN1CCN(Cc2ccco2)CC1	i	16µM	i	i	i	i[10.4 µM]	i	i	i	i
Cc1ccc(C(=O)/C=C/c2ccc(-c3ccc(C)cc3)o2)cc1	i	i	i	i	?	nt	nt	nt	nt	nt
Oc1ccc(C2C[C@H]3CC[C@@H]2C3)cc1O (some centres undefined)	i	28µM	i	i	1µM	i	i	14µM	32µM	32µM
Cc1ccc2nc(NC(=S)NC(=O)c3ccco3)sc2c1	i	i	i	i	?	nt	nt	nt	nt	nt
O=C(NCCCN1CCCC1=O)Nc1ccc(Cl)cc1Cl	i	i	i	i	i	nt	nt	nt	nt	nt
O=S(=O)(c1ccc(Cl)cc1)c1nc(-c2ccccc2Br)oc1NCc1ccccc1	nt	nt	nt	i	i	nt	nt	nt	nt	nt
CCOc1ccc(CNc2ccc(N3CCCC3)cc2)cc1	i	0.5µM	i	i	?	i	i	?	?	?
CCOC(=O)Cc1c[nH]c(=S)[nH]c1=O	i	18µM	i	i	i	i[10.4 µM]	i	i	i	i
COc1ccc(-c2cc(C(=O)N3CCCC(C(F)(F)F)C3)c3ccccc3n2)cc1 (centres undefined)	i	nt	i	i	i	nt	nt	nt	nt	nt
CCN(CC)S(=O)(=O)c1ccc(C(=O)NC(=S)N(CCC#N)Cc2cccnc2)cc1	i	13µM	i	i	i	?	i	i	i	i
Nc1ncnc(N(c2ccccc2)C2CCCCC2)c1[N+](=O)[O-]	i	i	i	i	i	nt	nt	nt	nt	nt
CCOC(=O)C1CCCN(Cc2ccc(OCc3ccccc3)cc2)C1 (centres undefined)	i	28µM	i	i	i	i[10.4 µM]	i	i	i	i
CN(C)CCNC(C(=O)Nc1cccc(C(F)(F)F)c1)c1ccccc1 (centres undefined)	i	18µM	i	i	i	i	i	i	i	i
Fc1ccc(-n2cc(-c3ccccc3)c3c(NN4CCOCC4)ncnc32)cc1	i	i	i	?	i	nt	nt	nt	nt	nt
O=C(NC1CCCCCCC1)c1ccc2c(c1)OCO2	i	i	i	?	i	nt	nt	nt	nt	nt
CCS(=O)(=O)CCSc1nc2ccccc2o1	i	i	i	i	i	nt	nt	nt	nt	nt
